Tests used:
Test in all cases: log2 ratio of Biotin-Ahx-Ub-VS probe labelling (fragment/DMSO); higher = less target engagement (more negative = stronger competition), active = hit call of the paper (q ≤ 0.05, log2 ratio ≤ -1)
Details in all cases: compound concentration: 200 uM; treatment time: 3 h
[1] = molecular target: T1, USP42 (UniProt Q9H9J4)
T1 sequence (whole entry): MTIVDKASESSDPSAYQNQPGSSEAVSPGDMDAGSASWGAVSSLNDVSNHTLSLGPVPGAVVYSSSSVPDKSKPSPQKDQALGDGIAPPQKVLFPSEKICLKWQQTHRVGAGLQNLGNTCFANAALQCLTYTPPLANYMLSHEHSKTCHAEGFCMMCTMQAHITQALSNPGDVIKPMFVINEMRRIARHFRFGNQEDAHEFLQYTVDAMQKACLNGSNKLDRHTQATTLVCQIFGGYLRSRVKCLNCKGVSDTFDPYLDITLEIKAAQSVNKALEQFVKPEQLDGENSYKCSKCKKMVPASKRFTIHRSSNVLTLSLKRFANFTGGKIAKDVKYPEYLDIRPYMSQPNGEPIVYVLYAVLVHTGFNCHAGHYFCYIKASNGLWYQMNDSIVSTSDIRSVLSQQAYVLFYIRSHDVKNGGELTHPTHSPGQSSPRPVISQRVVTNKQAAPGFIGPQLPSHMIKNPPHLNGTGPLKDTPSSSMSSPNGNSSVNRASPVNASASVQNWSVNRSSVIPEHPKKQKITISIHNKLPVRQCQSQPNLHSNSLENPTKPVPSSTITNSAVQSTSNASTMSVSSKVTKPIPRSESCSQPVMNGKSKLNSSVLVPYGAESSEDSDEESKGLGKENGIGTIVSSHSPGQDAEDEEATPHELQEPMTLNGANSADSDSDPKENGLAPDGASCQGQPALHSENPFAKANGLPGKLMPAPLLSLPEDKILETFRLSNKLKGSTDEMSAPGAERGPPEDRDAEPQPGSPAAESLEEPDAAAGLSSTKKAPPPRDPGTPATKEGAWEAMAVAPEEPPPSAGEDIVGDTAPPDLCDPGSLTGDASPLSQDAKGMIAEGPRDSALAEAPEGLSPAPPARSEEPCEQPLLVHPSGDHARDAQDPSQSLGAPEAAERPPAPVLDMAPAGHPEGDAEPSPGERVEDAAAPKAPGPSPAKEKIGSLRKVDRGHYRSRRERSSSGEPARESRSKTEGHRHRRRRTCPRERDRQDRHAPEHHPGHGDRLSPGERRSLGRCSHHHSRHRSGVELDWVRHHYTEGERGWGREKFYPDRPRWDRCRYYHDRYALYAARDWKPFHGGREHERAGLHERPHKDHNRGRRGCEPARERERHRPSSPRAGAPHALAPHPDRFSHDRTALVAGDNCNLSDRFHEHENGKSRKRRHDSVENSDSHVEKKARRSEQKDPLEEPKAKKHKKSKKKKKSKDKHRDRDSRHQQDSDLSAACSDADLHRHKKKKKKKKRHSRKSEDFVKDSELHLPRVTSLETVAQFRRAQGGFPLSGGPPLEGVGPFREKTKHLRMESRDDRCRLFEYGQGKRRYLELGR
Procedure, shortened: (§1)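 Global-median-normalised Spectronaut label-free quantities were compared by unpaired t-test, and values are average log2 ratios of fragment over vehicle. Only proteins with ≥2 unique peptides were used. HEK293T lysate (495 µg per sample) was treated in triplicate with fragment at 200 µM or vehicle for 3 h and then with Biotin-Ahx-Ub-VS at 0.5 µM final for 1 h. Labelled DUBs were then NeutrAvidin-enriched, digested with LysC and trypsin, and run by diaPASEF LC-MS/MS.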

[2] = molecular target: USP46 (UniProt P62068)
Chain of USP46 (P62068 whole entry): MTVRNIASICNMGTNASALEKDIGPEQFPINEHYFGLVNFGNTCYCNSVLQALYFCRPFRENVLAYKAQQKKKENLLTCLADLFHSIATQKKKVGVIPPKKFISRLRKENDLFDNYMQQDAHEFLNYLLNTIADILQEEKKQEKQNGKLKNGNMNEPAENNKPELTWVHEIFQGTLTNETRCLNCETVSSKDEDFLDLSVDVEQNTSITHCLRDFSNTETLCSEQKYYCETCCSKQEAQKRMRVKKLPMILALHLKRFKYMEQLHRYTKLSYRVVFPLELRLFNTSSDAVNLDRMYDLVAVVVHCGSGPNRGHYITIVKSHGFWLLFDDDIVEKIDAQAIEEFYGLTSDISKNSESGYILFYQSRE
Procedure, shortened: as §1

[3] = molecular target: T2, USP47 (UniProt Q96K76)
T2 sequence (whole entry): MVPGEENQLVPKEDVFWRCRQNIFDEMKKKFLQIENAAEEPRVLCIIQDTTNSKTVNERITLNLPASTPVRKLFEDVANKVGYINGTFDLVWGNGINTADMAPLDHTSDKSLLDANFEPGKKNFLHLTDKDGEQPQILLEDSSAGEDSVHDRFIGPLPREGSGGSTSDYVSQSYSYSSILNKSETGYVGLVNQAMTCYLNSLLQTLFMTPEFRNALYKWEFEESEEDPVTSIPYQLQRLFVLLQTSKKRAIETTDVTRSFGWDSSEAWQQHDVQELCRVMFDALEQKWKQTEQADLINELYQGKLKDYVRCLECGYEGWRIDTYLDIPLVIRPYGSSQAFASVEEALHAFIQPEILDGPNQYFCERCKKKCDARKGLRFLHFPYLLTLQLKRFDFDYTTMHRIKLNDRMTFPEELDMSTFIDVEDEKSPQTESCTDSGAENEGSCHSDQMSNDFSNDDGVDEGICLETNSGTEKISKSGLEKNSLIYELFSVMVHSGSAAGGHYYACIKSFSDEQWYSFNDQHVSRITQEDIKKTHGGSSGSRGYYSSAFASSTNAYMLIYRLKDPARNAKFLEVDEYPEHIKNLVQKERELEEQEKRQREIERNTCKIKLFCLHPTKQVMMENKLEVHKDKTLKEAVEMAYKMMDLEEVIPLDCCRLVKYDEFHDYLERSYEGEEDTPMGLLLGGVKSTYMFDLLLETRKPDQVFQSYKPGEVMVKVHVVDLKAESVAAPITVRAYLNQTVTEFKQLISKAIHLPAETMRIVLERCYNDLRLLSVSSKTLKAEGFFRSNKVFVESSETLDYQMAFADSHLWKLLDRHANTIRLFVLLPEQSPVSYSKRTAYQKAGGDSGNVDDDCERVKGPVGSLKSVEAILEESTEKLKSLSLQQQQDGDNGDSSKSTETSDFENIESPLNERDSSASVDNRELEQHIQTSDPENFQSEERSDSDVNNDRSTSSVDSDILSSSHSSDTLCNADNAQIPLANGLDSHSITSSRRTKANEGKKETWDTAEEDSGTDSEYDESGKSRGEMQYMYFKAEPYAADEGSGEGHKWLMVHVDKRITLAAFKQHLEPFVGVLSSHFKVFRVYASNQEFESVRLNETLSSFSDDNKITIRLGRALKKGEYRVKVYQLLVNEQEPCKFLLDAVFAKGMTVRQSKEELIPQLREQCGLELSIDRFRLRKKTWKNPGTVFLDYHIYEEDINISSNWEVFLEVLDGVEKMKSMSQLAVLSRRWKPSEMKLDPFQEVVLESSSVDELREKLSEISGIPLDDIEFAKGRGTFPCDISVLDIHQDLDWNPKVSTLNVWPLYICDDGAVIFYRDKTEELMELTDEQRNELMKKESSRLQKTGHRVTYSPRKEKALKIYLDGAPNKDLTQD
Procedure, shortened: as §1

[4] = molecular target: T3, USP48 (UniProt Q86UV5)
T3 sequence (whole entry): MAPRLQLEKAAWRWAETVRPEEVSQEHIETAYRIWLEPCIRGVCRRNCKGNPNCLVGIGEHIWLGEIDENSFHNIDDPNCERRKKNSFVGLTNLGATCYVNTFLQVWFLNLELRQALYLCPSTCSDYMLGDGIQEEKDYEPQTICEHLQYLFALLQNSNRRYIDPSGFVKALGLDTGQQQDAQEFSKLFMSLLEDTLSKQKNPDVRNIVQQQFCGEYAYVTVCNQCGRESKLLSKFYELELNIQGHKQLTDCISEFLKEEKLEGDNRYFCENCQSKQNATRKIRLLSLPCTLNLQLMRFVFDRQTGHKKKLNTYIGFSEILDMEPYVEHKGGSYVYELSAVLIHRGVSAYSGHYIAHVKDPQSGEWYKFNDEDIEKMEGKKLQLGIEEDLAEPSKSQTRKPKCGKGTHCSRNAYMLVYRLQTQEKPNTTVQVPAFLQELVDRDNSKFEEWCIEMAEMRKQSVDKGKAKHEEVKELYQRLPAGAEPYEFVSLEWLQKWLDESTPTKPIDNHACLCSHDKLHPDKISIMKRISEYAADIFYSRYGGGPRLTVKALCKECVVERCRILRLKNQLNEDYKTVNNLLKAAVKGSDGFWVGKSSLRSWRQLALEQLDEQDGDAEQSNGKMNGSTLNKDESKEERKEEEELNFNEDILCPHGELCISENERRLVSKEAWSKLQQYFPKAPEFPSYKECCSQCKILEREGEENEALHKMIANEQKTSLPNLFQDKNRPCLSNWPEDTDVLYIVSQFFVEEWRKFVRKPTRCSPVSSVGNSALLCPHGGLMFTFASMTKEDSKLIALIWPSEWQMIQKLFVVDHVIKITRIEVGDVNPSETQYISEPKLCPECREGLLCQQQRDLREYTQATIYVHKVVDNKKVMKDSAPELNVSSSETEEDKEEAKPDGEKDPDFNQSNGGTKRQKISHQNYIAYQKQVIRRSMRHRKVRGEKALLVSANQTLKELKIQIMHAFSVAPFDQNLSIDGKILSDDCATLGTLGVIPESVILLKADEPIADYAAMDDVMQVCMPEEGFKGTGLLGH
Procedure, shortened: as §1

[5] = molecular target: T4, USP5 (UniProt P45974)
T4 sequence (whole entry): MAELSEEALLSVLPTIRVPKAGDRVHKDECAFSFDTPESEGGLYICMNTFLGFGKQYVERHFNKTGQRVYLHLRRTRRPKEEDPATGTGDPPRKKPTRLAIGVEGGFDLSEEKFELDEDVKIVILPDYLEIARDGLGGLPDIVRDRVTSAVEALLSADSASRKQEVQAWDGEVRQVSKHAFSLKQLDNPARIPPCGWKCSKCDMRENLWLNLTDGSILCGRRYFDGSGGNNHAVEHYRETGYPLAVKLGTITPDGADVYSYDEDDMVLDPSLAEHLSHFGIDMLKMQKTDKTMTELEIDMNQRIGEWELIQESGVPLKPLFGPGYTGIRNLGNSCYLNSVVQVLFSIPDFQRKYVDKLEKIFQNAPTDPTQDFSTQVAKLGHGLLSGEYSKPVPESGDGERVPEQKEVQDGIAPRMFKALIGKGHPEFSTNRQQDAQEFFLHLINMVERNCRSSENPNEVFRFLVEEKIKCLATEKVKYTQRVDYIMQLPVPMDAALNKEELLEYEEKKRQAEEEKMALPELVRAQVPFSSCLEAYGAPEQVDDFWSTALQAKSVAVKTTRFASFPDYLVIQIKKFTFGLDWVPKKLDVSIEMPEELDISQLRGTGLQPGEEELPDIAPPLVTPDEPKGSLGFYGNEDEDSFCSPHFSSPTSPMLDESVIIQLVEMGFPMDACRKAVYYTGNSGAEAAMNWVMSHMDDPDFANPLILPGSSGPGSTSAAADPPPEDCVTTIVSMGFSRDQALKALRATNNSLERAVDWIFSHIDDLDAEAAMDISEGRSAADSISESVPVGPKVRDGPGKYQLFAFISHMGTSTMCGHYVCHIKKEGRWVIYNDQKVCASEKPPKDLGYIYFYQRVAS
Procedure, shortened: as §1

[6] = molecular target: USP54 (UniProt Q70EL1)
Procedure, shortened: as §1

[7] = molecular target: USP7 (UniProt Q93009)
Chain of USP7 (Q93009 whole entry, looked up): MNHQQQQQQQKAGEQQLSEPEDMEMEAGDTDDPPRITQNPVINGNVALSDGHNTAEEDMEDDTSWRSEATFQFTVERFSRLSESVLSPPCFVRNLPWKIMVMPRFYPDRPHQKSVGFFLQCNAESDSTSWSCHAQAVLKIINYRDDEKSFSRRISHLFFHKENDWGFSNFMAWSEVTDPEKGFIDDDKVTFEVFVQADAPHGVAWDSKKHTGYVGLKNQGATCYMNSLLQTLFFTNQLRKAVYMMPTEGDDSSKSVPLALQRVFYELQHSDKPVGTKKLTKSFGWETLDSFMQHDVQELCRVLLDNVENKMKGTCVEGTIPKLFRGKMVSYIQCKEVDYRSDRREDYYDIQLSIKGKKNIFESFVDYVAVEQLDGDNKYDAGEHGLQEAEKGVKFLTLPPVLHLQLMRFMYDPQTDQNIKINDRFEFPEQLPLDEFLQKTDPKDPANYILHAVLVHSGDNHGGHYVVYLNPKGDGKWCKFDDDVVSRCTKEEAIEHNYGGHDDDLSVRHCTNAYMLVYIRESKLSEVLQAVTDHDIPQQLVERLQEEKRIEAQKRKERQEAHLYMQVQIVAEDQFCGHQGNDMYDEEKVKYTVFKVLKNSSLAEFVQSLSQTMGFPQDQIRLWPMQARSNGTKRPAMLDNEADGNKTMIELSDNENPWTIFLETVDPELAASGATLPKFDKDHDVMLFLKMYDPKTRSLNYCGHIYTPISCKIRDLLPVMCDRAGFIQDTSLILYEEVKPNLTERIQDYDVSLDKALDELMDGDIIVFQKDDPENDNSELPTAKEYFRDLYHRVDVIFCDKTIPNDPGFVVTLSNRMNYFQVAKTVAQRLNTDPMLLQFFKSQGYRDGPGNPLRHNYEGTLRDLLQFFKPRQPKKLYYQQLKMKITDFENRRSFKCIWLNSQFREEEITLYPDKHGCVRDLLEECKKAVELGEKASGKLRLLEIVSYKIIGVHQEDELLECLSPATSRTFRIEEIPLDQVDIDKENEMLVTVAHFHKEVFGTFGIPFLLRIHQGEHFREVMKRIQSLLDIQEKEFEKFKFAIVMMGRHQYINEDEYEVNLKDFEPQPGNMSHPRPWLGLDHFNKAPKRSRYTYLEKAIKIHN
Procedure, shortened: as §1

[8] = molecular target: T5, USP8 (UniProt P40818)
T5 sequence (whole entry): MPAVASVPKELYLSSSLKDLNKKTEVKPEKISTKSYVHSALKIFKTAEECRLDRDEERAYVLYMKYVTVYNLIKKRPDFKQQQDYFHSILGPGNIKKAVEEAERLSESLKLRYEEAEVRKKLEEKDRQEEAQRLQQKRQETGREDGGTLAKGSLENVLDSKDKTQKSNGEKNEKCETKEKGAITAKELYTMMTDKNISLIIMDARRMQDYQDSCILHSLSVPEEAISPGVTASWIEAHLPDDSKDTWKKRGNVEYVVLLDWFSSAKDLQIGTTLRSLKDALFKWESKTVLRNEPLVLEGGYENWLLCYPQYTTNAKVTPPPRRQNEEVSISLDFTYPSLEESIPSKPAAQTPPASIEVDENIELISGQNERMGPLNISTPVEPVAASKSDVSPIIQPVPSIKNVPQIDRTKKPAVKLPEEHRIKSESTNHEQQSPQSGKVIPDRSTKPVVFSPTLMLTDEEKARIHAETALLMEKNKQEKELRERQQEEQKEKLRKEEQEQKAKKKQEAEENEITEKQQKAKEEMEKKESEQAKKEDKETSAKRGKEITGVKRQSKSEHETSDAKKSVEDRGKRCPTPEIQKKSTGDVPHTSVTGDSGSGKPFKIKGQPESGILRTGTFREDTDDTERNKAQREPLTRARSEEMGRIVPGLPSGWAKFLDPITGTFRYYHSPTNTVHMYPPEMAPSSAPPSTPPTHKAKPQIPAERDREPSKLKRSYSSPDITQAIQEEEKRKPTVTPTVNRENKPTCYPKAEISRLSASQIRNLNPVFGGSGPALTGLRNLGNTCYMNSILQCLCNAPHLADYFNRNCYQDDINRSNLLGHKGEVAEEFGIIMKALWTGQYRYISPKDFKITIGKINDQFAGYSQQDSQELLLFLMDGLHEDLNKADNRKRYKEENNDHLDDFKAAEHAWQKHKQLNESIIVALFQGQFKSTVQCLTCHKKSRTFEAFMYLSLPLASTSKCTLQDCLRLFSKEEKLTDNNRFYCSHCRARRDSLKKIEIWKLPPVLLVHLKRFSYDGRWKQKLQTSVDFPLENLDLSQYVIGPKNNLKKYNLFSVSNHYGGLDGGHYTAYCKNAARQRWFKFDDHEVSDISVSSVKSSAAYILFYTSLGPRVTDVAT
Procedure, shortened: as §1

[9] = molecular target: USP9X (UniProt Q93008)
Chain of USP9X (Q93008 whole entry): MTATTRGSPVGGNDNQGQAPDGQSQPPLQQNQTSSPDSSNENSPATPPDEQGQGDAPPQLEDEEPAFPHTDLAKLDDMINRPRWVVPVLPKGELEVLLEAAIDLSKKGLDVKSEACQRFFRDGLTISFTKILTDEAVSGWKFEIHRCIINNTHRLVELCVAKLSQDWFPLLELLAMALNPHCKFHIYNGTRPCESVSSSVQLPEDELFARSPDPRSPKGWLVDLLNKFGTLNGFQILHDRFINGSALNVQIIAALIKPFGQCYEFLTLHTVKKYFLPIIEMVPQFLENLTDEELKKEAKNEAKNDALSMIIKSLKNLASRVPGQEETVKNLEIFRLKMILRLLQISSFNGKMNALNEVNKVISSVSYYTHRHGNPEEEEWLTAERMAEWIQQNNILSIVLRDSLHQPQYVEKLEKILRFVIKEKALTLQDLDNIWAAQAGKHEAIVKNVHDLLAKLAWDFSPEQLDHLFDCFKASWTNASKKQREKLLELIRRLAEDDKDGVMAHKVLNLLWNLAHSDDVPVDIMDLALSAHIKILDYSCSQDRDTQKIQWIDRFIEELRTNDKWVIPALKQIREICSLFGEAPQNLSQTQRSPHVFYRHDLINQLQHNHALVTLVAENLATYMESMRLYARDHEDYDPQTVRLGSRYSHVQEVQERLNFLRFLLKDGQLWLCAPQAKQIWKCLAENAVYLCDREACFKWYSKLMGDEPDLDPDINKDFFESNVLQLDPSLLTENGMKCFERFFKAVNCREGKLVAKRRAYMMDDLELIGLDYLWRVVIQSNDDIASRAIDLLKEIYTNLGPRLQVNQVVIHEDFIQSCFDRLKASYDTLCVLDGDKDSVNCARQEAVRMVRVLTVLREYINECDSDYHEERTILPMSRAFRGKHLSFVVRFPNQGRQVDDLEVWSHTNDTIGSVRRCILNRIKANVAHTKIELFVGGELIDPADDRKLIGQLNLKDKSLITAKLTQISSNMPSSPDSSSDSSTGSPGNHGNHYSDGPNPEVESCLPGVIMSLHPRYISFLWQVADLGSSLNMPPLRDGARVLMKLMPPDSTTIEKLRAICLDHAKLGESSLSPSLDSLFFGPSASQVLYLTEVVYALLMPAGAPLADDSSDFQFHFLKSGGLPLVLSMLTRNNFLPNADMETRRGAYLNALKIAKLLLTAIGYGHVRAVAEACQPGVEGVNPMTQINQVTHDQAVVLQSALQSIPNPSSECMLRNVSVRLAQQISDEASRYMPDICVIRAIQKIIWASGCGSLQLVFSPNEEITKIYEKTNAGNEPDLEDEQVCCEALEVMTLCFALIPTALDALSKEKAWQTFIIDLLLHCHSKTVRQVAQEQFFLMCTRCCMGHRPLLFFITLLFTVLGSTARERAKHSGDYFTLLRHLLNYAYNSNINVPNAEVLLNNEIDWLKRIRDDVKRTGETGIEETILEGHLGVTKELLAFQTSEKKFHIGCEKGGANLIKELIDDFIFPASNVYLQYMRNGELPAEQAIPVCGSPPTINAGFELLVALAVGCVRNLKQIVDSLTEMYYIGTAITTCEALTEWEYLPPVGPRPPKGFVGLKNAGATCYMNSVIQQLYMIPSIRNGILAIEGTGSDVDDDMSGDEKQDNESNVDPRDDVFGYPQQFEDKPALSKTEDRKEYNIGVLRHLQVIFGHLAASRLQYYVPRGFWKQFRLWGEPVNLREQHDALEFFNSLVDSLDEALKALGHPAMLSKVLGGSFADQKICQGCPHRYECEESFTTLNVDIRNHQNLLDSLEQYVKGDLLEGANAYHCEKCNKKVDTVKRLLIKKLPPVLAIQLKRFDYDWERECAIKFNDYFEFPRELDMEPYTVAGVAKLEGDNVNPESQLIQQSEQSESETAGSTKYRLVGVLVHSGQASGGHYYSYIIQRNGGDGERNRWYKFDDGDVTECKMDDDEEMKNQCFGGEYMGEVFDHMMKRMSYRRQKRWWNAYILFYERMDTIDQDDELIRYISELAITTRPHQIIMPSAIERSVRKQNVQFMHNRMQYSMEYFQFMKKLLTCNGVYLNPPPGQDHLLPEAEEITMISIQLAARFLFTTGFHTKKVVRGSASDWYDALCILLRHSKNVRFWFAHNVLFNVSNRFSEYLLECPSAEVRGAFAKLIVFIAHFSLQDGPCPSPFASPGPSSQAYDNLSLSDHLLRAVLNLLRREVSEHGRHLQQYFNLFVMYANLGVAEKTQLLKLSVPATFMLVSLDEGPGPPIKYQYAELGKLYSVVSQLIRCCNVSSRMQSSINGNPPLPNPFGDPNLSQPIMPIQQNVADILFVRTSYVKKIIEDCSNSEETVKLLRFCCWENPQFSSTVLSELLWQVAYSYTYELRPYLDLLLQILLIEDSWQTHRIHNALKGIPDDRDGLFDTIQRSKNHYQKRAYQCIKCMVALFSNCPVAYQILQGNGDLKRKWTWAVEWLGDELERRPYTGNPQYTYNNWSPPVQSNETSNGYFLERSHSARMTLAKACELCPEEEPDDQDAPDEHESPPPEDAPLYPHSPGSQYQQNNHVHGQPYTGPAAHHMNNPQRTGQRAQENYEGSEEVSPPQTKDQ
Procedure, shortened: as §1

[10] = molecular target: UniProt O00487
Chain of UniProt O00487 (O00487 whole entry): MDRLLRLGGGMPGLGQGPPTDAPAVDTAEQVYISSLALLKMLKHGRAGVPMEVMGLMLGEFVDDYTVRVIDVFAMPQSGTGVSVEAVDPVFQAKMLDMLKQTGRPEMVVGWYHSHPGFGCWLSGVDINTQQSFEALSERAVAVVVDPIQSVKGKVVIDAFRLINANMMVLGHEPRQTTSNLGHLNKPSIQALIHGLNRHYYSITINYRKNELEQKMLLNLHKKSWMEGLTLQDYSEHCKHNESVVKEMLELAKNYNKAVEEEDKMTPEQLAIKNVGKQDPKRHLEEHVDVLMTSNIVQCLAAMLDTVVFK
Procedure, shortened: as §1

Measured: log2 ratio of Biotin-Ahx-Ub-VS probe labelling

C#Cc1cccc(NC(=O)CCl)c1
inactive: [1] 0.466 | [2] -0.0515 | [3] -0.468 | [4] -0.362 | [5] -0.268 | [6] -0.249 | [7] -0.56 | [8] -0.179 | [9] -0.146 | [10] -0.148

— the supplement of paper PMC11732987, “Enantioselective OTUD7B fragment discovery through chemoproteomics screening and high-throughput optimisation” (Communications Chemistry, 2025)
